Where “and” joins values, the source holds several entries; their conditions need not be identical. Identical values can stand only once. Among all 16,000 compounds or so, about 5,800 (36%) were called active. About 23% were inconclusive and are not listed. The list shows a part of the results. A number with no mark means an inactive call. Calls follow the shape of the dose curve; as a rule, active = well fitted curve in the direction sought with a large enough effect; inconclusive = small, poorly fitted or top-dose-only effect, or effect the other way; inactive = no such curve, though single readings can be large or run the other way.

The values that follow come from PubChem BioAssay AID1851 (National Center for Advancing Translational Sciences (NCATS), 2009).
% is scaled to controls: 0 for no effect and ±100 for the full control effect.

Chain of Cytochrome P450 2C19 (Homo sapiens) (P33261 whole entry, looked up): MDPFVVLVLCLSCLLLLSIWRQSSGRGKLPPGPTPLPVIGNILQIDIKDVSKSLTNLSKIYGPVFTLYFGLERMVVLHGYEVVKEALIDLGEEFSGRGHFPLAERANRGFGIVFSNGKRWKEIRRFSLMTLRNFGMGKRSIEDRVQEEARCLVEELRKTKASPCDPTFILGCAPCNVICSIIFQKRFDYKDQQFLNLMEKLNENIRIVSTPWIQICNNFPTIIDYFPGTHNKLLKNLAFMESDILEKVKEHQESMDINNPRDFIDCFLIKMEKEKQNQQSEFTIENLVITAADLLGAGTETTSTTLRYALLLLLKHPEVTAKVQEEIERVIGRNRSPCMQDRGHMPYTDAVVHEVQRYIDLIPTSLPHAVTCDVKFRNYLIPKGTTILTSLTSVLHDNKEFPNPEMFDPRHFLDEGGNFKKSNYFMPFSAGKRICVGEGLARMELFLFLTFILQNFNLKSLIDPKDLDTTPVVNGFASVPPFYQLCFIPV

This assay addresses Cytochrome P450 2C19 (Homo sapiens) (UniProt P33261). Description: Cytochrome panel assay with activity outcomes. The note with it: recombinant CYP, pro-luciferin dealkylation, luminescence, p450-cyp2c19; series mostly up to 57.1 µM; activity, negative = inhibition: at the top concentration.
Turning to `CC(C)(C)N1C(=O)[C@@H]2[C@H]3C(=CC[C@H]2C1=O)C(=O)[C@H]1O[C@H]1[C@H]3O`, the activity, negative = inhibition is 18.8% [at 11.4 µM].

One may read the AC50 as the concentration at which the activity in the assay is half-maximal. As for `C=CCN(CC=C)C(=O)C(=O)c1cc(C)n(-c2ccc([N+](=O)[O-])cc2)c1C`, the AC50 is 0.126 µM (active). For the compound `CC(=O)N1CCC2(CC1)CN(C(c1ccccc1)c1ccccc1)C2`, the “activity, negative = inhibition” value is 16.5%. `COc1ccc(C(=O)N2CCC3(CC2)CN(C(=O)Nc2ccccc2)C3)cc1`: the “activity, negative = inhibition” value was 7.1%.

Regarding `N[C@@H](Cc1nn[nH]n1)C(=O)O`, the activity, negative = inhibition is -17.6% [at 11.4 µM]. As to `O=C(O)[C@@H]1[C@@H](C(=O)NCc2ccccn2)[C@@H]2C=C[C@@H]1O2`, the activity, negative = inhibition was 36% [at 11.4 µM]. `CCc1cc2c(nc1CC)CCN(CC/C(C)=N/OC[C@@H](C)[C@H](OCc1ccccc1)C(C)C)C2`: the activity, negative = inhibition is -15.6% [at 11.4 µM]. Regarding `Cc1cc(N2CCOCC2)nc2ccc(Cc3ccc4nc(N5CCOCC5)cc(C)c4c3)cc12`, the activity, negative = inhibition was -39.6% [at 11.4 µM].

For the compound `CNC(=O)/C(C#N)=c1\s/c(=C/C(=O)OC)c(=O)n1-c1ccccc1`, the AC50 is 5.01 µM (active). Turning to `O=C(O)c1cc(N=Nc2ccc([N+](=O)[O-])cc2)ccc1O`, the activity, negative = inhibition is -3.05% [at 11.4 µM]. `CN(N=O)c1ccc(/C=C\c2ccnc3ccccc23)cc1`: the activity, negative = inhibition is 14.4% [at 11.4 µM]. Consider `Cc1ccc(NC(=O)Cn2cnc3c(cnn3C(C)(C)C)c2=O)cc1`, for which the “activity, negative = inhibition” value was -26.7%.

For `CN(C)c1ccc(-c2nccc(Nc3ccc(F)cc3)n2)cc1`, the AC50 was 3.16 µM (active).

In the case of `O=C(CS(=O)c1cccc(Cl)c1)Nc1ccccc1Cl` (centres undefined), the AC50 was 2.51 µM (active). Regarding `CN1CCN(c2nc(-c3ccccc3C(F)(F)F)nc3ccccc23)CC1`, the “activity, negative = inhibition” value was -31.9%. As for `O=C(CCCCC(=O)Nc1c(I)cc(I)c(C(=O)O)c1I)Nc1c(I)cc(I)c(C(=O)O)c1I`, the activity, negative = inhibition is 2.67% [at 25.6 µM]. Still for that read-out and setting: with `Nc1nc(=O)c2[nH]cnc2n1O` the figure was -10.6% [at 11.4 µM].

Regarding `CN(C)c1ncc2nc(-c3ccc(F)cc3)c(=O)n(Cc3ccc(F)cc3)c2n1`, the AC50 result is “inactive”. Consider `O=C(CS(=O)(=O)c1cccc(Cl)c1)Nc1ccccc1Cl`, for which the AC50 is 2.51 µM (active). Still for that read-out and setting: with `Cc1ccc(C(=O)NC(=S)NCC2CCCO2)cc1` (centres undefined) the figure was 6.31 µM (active).

Take `Cc1ccc(S(=O)(=O)ON=C2CCN(S(=O)(=O)c3ccccc3)CC2)cc1`: the “activity, negative = inhibition” value is -29%. `c1ccc2nc(-c3ccncc3)ccc2c1`: the concentration at half-maximal activity (AC50) was 3.55 µM (active). In the case of `Cc1cc(C)cc(-n2nnnc2SCC(=O)Nc2nc(-c3ccc(Cl)cc3)cs2)c1`, the AC50 was 3.55 µM (active).

For `CCC/C=C(\CCC)C(NS(=O)(=O)c1ccc(C(F)(F)F)cc1)c1ccccc1` (centres undefined), the AC50 was 0.398 µM (active). Same read-out and setting: as for `O=C(Nc1cccc(NC(=O)c2ccccc2[N+](=O)[O-])n1)c1ccccc1[N+](=O)[O-]`, the figure is 8.91 µM (active); as for `Cc1ccccc1CSc1nnc(-c2cccs2)n1Cc1ccco1`, 1.41 µM (active). Take `O=C(CSc1nc2ccccc2s1)Nc1nccs1`: the AC50 is 1.58 µM (active).

Take `CN1CCc2c(cc(O)c(O)c2Cl)[C@H](c2cccc(Cl)c2)C1`: the “activity, negative = inhibition” value is -27.1%. Regarding `O=C(O)c1nnsc1COCc1ccccc1`, the activity, negative = inhibition is 2.27% [at 11.4 µM]. For `NCCCCCCNS(=O)(=O)c1cccc2c(Cl)cccc12`, the AC50 is 200 nM (active) and 10 nM (active). On the same count and under the same terms, as for `COCCNc1nc(SCc2ccccc2)nc2sc3c(c12)CCC3`, the figure is 4.47 µM (active).

As to `CC[C@H]1CN(C)[C@H]2Cc3c([nH]c4ccccc34)C(=O)C[C@H]1[C@H]2C(=O)OC`, the activity, negative = inhibition is 22.2% [at 11.4 µM]. As for `Cc1ccc(S(=O)(=O)NC(=O)OC23COCN2COC3)cc1`, the “activity, negative = inhibition” value was 12.8% [at 11.4 µM].

As to `Cn1c(=O)c2c(nc(N3CCN(c4ccccn4)CC3)n2Cc2ccccc2Cl)n(C)c1=O`, the AC50 is 3.16 µM (active). The same measure, in the same setting: as for `COc1cccc(/C=N/NC(=O)c2cccc([N+](=O)[O-])c2)c1OS(=O)(=O)c1ccc(C)cc1`, the figure is 4.47 µM (active).

In the case of `CC1=C(C(=O)OCc2ccccc2)C(c2ccc([N+](=O)[O-])cc2)NC(=O)N1CCCCCC(=O)O` (centres undefined), the “activity, negative = inhibition” value was -36%. With `CCOc1ccc(-n2cc(C(=O)NCc3ccco3)c3cc(OC)c(OC)cc3c2=O)cc1`, the “activity, negative = inhibition” value was -15.5%. Still for that read-out and setting: with `COC(=O)C/C=C\[C@H](C)[C@H](CO)NS(=O)(=O)c1ccc(C)cc1` the figure was 44.8% [at 11.4 µM]. For `C[C@@H](COc1ccccc1)N(CCCl)Cc1ccccc1`, the AC50 was 2 µM (active). As to `CCOC(=O)c1ccccc1OCc1cc(/C=N/n2cnnc2)ccc1OC`, the AC50 is 0.794 µM (active). For the compound `Cn1cnc([N+](=O)[O-])c1Sc1nc(N)nc2c1ncn2[C@H]1C[C@H](O)[C@@H](CO)O1`, the activity, negative = inhibition is 8.27% [at 11.4 µM]. Still for that read-out and setting: as for `CC1=NN(c2ccc(S(=O)(=O)O)cc2)C(=O)/C1=C\c1ccc(Cl)cc1`, the figure is -11.1% [at 11.4 µM]. For `CCCC[C@@H]1C[C@H]1C(NC(=O)c1ccco1)c1ccc(Cl)cc1` (some centres undefined), the AC50 was 0.316 µM (active). Still for that read-out and setting: as for `COc1ccc2[nH]cc(CCNc3ncncc3-c3c(C)noc3C)c2c1`, the figure is 3.16 µM (active).

Take `Cc1ccc(C(=O)/C=C/c2c[nH]c3ccccc23)cc1`: the AC50 is 3.55 µM (active). On to `CCCn1nnnc1-c1cc(Cl)cc(Cl)c1`, for which the “activity, negative = inhibition” value was -63.7%. For the compound `O=[N+]([O-])c1ccc(-c2cnc(SCc3ccccc3Cl)[nH]2)cc1`, the AC50 was 2.24 µM (active). On to `CC(C)=CCC/C(C)=C/CO/N=C1/C[C@@H](O)[C@@H](O)[C@@H]2[C@H]3C(=O)N(c4ccc(F)cc4F)C(=O)[C@@H]3CC[C@H]12`, for which the activity, negative = inhibition was -33.8% [at 11.4 µM].

As for `COc1ccc2[nH]cc(CCNc3ncnc4ccc(-c5ccccc5CN(C)C)cc34)c2c1`, the “activity, negative = inhibition” value was -27%.

Regarding `c1cncc(CNc2ncncc2-c2cccnc2)c1`, the “activity, negative = inhibition” value is -44.3%.

Consider `CCCCCC(=O)Nc1cc2[nH]c(=O)cc(COC)c2cc1C`, for which the “activity, negative = inhibition” value is -5.35%. Still for that read-out and setting: as for `CC1(C)CC(=O)C2=C(C1)Oc1nc3ccccc3cc1C2C(C#N)C#N` (centres undefined), the figure is -22%. On the same count and under the same terms, as for `CN1CCN(c2cc(-c3ccc(N(C)C)cc3)ncn2)CC1`, the figure is -4.96%.

Consider `COc1cccc(-c2ccc3ncnc(NC4CCNCC4)c3c2)c1`, for which the AC50 was 6.31 µM (active).

`O=c1c(C=Nc2cccc(C(F)(F)F)c2)c[nH]n1-c1cccc(Cl)n1`: the “activity, negative = inhibition” value was -14.3%. With `COc1ccc(-n2c(=O)c(C)nc3cnc(N4CCNCC4)nc32)cc1`, the “activity, negative = inhibition” value is -4.91%. Regarding `O=C(O)/C=C\C(=O)Nc1ccccn1`, the activity, negative = inhibition was 14.6% [at 11.4 µM]. With `CCn1c(N2CCN(C(=O)Nc3ccc(F)cc3)CC2)nc2ccccc21`, the half-maximal activity concentration (AC50) is 31.6 µM (active). As for `CCN1CCc2nc(NC(=O)CC(c3ccccc3)c3ccccc3)sc2C1`, the AC50 was 8.91 µM (active). For `CCCc1nc2ccccc2c(C(=O)OCC(=O)Nc2cccc(S(=O)(=O)N3CCOCC3)c2)c1CC`, the AC50 is 3.55 µM (active). Consider `CN(C)c1ncc2nc(CCc3ccccc3)c(=O)n(Cc3cccs3)c2n1`, for which the AC50 is 6.31 µM (active). Turning to `Cc1csc(NC(=O)CNS(=O)(=O)c2cccs2)n1`, the AC50 was 14.1 µM (active). Turning to `Cc1cnn(-c2cc(N/N=C/c3ccccc3)ncn2)c1`, the “activity, negative = inhibition” value is 21.7%. In the case of `CC(=O)N1CCC2(CC1)CCN(C(c1ccccc1)c1ccccc1)CC2`, the “activity, negative = inhibition” value is -26.9%. As for `O=c1ncn(-c2ccccc2F)c2ncccc12`, the “activity, negative = inhibition” value was -27%. For the compound `C=CCNC(=O)/C(=C\C=C\c1ccccc1)NC(=O)c1ccc(OCCCC)cc1`, the AC50 is 14.1 µM (active). With `CN(C)Cc1ccccc1-c1cc(NCc2ccccc2)ncn1`, the “activity, negative = inhibition” value is 30.1%. The same measure, in the same setting: with `CSc1nc(C)cc(SC(C(C)=O)C(=O)Nc2ccccc2)n1` (centres undefined) the figure was -50.3%; with `CC1(C)Cc2c(sc3c2C(=O)N(c2ccccc2)C2=NCCN23)CS1`, -11.2%. `COc1cccc(/C=N/n2c(=S)n(C)c3cc(C)c(C)cc32)c1OC`: the AC50 is 2.24 µM (active). For the compound `CCn1c(=O)[nH]c2ccccc2c1=O`, the “activity, negative = inhibition” value is -2.61%. For the compound `CC(C)(N=NC(C)(C)C(=N)N)C(=N)N`, the activity, negative = inhibition was 41.9% [at 11.4 µM].

As for `Cc1ccc(C(=O)c2cn(-c3ccc(F)c(Cl)c3)nn2)cc1`, the “activity, negative = inhibition” value is -17.5%. On the same count and under the same terms, with `N#C/C(=C\c1cccs1)C(=O)NCC1CCCO1` (centres undefined) the figure was -16.4%. For `COc1ccc(Oc2nccc(-c3ccc(F)cc3)c2C#N)cc1`, the “activity, negative = inhibition” value was -12.6%.

Take `OCCNc1ncnc2c1ncn2[C@@H]1O[C@@H](CO)[C@H](O)[C@@H]1O`: the activity, negative = inhibition was 32.5% [at 11.4 µM]. Take `COc1cc2c(cc1OC)C(C(=O)N1CCOCC1)C(c1cccs1)N(C)C2=O` (centres undefined): the “activity, negative = inhibition” value is 9.22%. In the case of `COc1ccc(Oc2nc(C)cc(C)c2S(=O)(=O)c2ccc(C)cc2)cc1`, the AC50 was 14.1 µM (active). `COc1ccc2[nH]cc(CCNc3nc(-c4ccc(N(C)C)cc4)nc4ccccc34)c2c1`: the AC50 was 7.94 µM (active).

`Cn1c(=O)c(CCc2ccccc2)nc2cnc(Nc3ccccc3)nc21`: the concentration at half-maximal activity (AC50) was 15.8 µM (active).

Regarding `CC(=O)NC1=NC(=O)CS1`, the “activity, negative = inhibition” value was -12.1%.

For `O=c1[nH][nH]c(C(F)(F)F)c1C=Nc1ccccc1Cl`, the “activity, negative = inhibition” value was -12.3%. On the same count and under the same terms, with `COc1ccc(CNC(C)(C)C)cc1Cl` the figure was -4.36%; with `Nc1nc(N)c2[nH]cnc2n1` (tested in a mixture with another compound), 6.99% [at 11.4 µM]. For `Nc1cc(=O)nc(SCC(=O)Nc2cccc3ccccc23)n1CCc1ccccc1`, the AC50 is 14.1 µM (active).

As for `CCOC(=O)COc1c(OC)cc(Cl)cc1C1Nc2ccccc2C(=O)N1c1cccc(C)c1` (centres undefined), the AC50 was 1.41 µM (active). On to `Cc1cccc(CNc2ncnc3ccc(-c4ccoc4)cc23)c1`, for which the AC50 was 7.94 µM (active). Take `Clc1ccc(CN2CCCN(Cc3ccc(Cl)cc3)C2c2cc3ccccc3c3ccccc23)cc1`: the AC50 is 0.794 µM (active). Still for that read-out and setting: as for `COc1ccc(-c2cc([C@H](O)[C@@H]3CCCCN3)c3ccccc3n2)cc1`, the figure is 3.98 µM (active); as for `CNC(=S)Nc1ccc(Nc2ccccc2)cc1`, 5.62 µM (active). Same read-out and setting: as for `COc1ccc(-c2cc(C(F)F)nc(-n3nc(C)cc3C)n2)cc1`, the figure is 28.2 µM (active). The same measure, in the same setting: as for `COc1ccc(Nc2ncc(C(=O)N3CCN(Cc4ccccc4)CC3)c3ccccc23)cc1`, the figure is 2 µM (active).

Regarding `COc1ccc(CCn2c(=N)c(C(=O)NCc3ccco3)cc3c(=O)n4ccccc4nc32)cc1`, the AC50 is 11.2 µM (active). On the same count and under the same terms, as for `CCOC(=O)c1cnn(-c2ccccc2)c1-n1cccc1C(=O)C(=O)Nc1ccccc1C(F)(F)F`, the figure is 7.94 µM (active).
